# EWS-Fli inh: inhibitors of EWS/Fli oncoprotein transcriptional activity. inhibition, % at 12.6 µM. hit rate 0.67% among 350,000. AID 651661. A673 NR0B1-luciferase reporter, viability-normalised;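 active = mean inhibition of at least 50% after viability correction, with every replicate also passing that limit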;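 also: firefly luciferase signal divided by Alamar Blue viability fluorescence both relative to DMSO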
# LMP1 NFkB inh: Epstein-Barr LMP1 NF-kappaB reporter inhibition; LMP1-induced NF-kappaB luciferase reporter cells, luminescence; hit rate 0.69% among 350,000; inhibition, % at 12.5 µM; AID 504558; in the data active = inhibition above about 41%;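 also: 0% = neutral control wells and 100% = reference inhibitor control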
# Shn3 inh set2: Schnurri-3 reporter inhibition in Clone20 osteoblasts; Clone20 osteoblast Shn3 3'UTR firefly luciferase, 24 h; hit rate 0.52% among 360,000; AID 588674; inhibition, % at 12.5 µM;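 active = mean inhibition of at least 75% with every replicate also reaching 75%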;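 also: 0% = median of neutral control wells and 100% = pilot-screen positive control compound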
# PAX8 reporter: PAX8 transcriptional activity inhibition; inhibition, % at 12.6 µM; RMG-I TPO-luciferase reporter, SteadyGlo, 24 h; hit rate 1.2% among 360,000; AID 652154;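 active = mean replicate inhibition at least 60% with every replicate also reaching 60%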;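 also: luciferase light reporting Pax8 driven TPO promoter activity; plate controls were median of neutral control wells for no effect and mitoxantrone controls for full effect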
# TRPM1 prom inh: inhibitors of MITF-driven TRPM1 promoter in melanoma cells | SK-MEL-5 TRPM1 promoter luciferase, 24 h | inhibition, % at 12.5 µM | hit rate 0.83% among 330,000;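 active = mean inhibition across replicates of 60% or more, whatever share of single replicates reaches that level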
# LGR2 inh: blocks bursicon-induced cAMP signaling via Drosophila LGR2. HEK293 LGR2, CRE-luciferase, bursicon-stimulated, 4 h. AID 720647. inhibition, % at 9.99 µM. hit rate 0.35% among 380,000;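 active = drop in luminescence signal, shown as inhibition above about 50% in the replicate tests, limit read from the data, passing the limit was not always enough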;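 also: agonist challenge used bursicon conditioned medium at about half maximal strength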
# DNA binder FP: DNA binding small molecules; shares compounds with EWS-Fli inh; salmon sperm DNA acridine orange fluorescence polarization; AC35, µM (titrated, usually from 68 µM), without a hit: at the top dose activity change, negative = DNA binding; hit rate 2% among 640; AID 720586;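 active = fitted curve reaches a 35% signal fall AC35 below twice the sample's top valid tested dose, actives reach about 48 µM in these data; inactive = the rest, including activity in the rising direction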;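 also: lower polarization ratio signals compound binding to DNA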
# An asterisk follows results filed as active; / = no result given; ! = repeats disagree; [ ] = remark or other dose. Rows were chosen to be rich in hits. Some 2.2% of all compounds tested hit in one or more screens of this group.
SMILES,EWS-Fli inh,LMP1 NFkB inh,Shn3 inh set2,PAX8 reporter,TRPM1 prom inh,LGR2 inh,DNA binder FP
C[C@H](O)C#Cc1ccc2c(c1)O[C@@H](CN(C)Cc1ccc(-c3ccccc3)cc1)[C@H](C)CN([C@@H](C)CO)S2(=O)=O,67.1*!,-118.4,82.6,87.2*,/,20.0,-8.6%
O=C(C[C@@H]1CC[C@H](NC(=O)c2ccccc2)[C@H](CO)O1)Nc1ccc(-c2ccccc2)cc1,-1.9,/,/,41.2,/,6.4,/
C[C@@H]1CN([C@H](C)CO)C(=O)c2cc(NC(=O)CCC(F)(F)F)ccc2O[C@@H]1CN(C)C(=O)Nc1ccc(F)cc1,-13.2,/,/,2.4,/,9.4,/
O=C(C[C@@H]1CC[C@H]2[C@@H](COC[C@@H](O)CN2C(=O)Nc2ccccc2)O1)NCCCN1CCOCC1,-19.4,/,/,-8.6,/,-2.0,/
C/C(=N\Nc1cccc2cccnc12)c1ccccn1,60.8*,-42.0,11.6,-62.7,-46.7,56.5*,-0.7%
c1ccc(/N=C2\N=C(Nc3ccccn3)c3ccccc32)nc1,24.5,30.7,84.0,79.0*,53.9,1.4,/
COCCNC(=O)C[C@H]1CC[C@H](NC(=O)NC2CCCCC2)[C@@H](CO)O1,/,/,/,/,/,13.8,/
COc1ccc(/C=C(/C#N)C(=O)NC2CCCCC2)cc1Br,/,14.6,18.6,/,1.7,/,/
Cc1cccn2c(=O)c3cc(S(=O)(=O)c4ccc(F)cc4)c(=N)n(Cc4ccco4)c3nc12,15.1,-4.7,-7.3,-3.9,-12.5,53.4*,/
COC(=O)C[C@@H]1CC[C@@H]2[C@H](COc3ccc(NC(=O)Nc4cccc(Cl)c4)cc3C(=O)N2C)O1,58.8*,/,/,-9.3,/,19.3,-4.1%
COc1ccc2c3c([nH]c2c1)[C@@H](CO)N(C(=O)C1CCCC1)CC31CN(Cc2cccc(F)c2)C1,-5.7,/,/,/,/,8.2,/
Cc1ccc2c(=O)n3c(nc2c1)C(Cc1ccc(O)cc1)NC(=O)c1cc2ccccc2cc1-3 (stereo unspecified),53.2*,0.5,24.4,45.1,/,3.1,-7.9%
CC1=C(C)CS(=O)N(S(=O)(=O)c2ccccc2)C1 (stereo unspecified),/,10.7,23.8,/,0.5,/,/
Cc1ccc(C)c(C(=O)CSc2nnnn2C(C)C)c1,/,4.8,0.6,/,-28.4,/,/
C[C@H](CO)N1C[C@H](C)[C@H](CN(C)CC2CCCCC2)Oc2ccc(NC(=O)Nc3cccc4ccccc34)cc2C1=O,61.9*,/,/,/,/,5.8,-8.8%
O=C(O)c1ccccc1NC(=O)C1CCCO1 (stereo unspecified),/,-8.3,-20.0,/,9.2,/,/
C[C@H](CO)N1C[C@H](C)[C@@H](CN(C)C(=O)Nc2ccccc2)Oc2ccc(NC(=O)Nc3ccc(F)cc3)cc2CC1=O,0.3,/,/,-2.3,/,7.4,/
C[C@H]1CN([C@@H](C)CO)C(=O)Cc2cc(NC(=O)CCC(F)(F)F)ccc2O[C@@H]1CN(C)Cc1ccc(C(=O)Nc2ccccc2N)cc1,-2.4,/,/,24.2,/,-2.0,/
CCC(CO)Oc1cc(NCc2ccccc2)c2ncn(C(C)C)c2c1 (stereo unspecified),1.4,10.0,11.2,-1.6,12.7,9.8,/
COC(=O)c1cc2c(n1S(=O)(=O)c1ccc(C)cc1)C(=O)C(=O)c1[nH]cc(C(=O)OCc3ccccc3)c1-2,/,88.4*,91.9*,/,107.5*,/,/
Cc1ccc(S(=O)(=O)Nc2cccc3c2O[C@H](CN(C)S(=O)(=O)c2ccc(C)cc2)[C@H](C)CN([C@@H](C)CO)C3=O)cc1,10.5,/,/,-13.8,/,-35.8,/
O=C(O)CSc1nnc(-c2ccc3c(c2)OCO3)o1,/,1.1,-12.8,/,-6.4,5.4,/
Cc1cccc(NC(=O)c2cnc3sccn3c2=O)c1,-12.5,8.0,-6.3,-99.1,/,-53.9,/
O=C(Nc1ccccc1N1CCOCC1)c1ccccc1[N+](=O)[O-],/,3.1,-6.9,/,6.3,/,/
Cc1noc(C)c1NC(=O)N1C[C@@H](O)COC[C@@H]2O[C@@H](CC(=O)N3CCc4ccccc4C3)CC[C@H]21,4.4,/,/,18.1,/,-1.9,/
SMILES,EWS-Fli inh,LMP1 NFkB inh,Shn3 inh set2,PAX8 reporter,TRPM1 prom inh,LGR2 inh,DNA binder FP
CN(C[C@H]1N[C@@H](CO)[C@@H]1c1ccc(C2=CCCC2)cc1)C(=O)c1cccc(F)c1,77.4*,/,/,110.9*,/,7.2,-17.8%
COc1cccc(CN2CCC2(C)C(=O)Nc2cccc3cccnc23)c1F (stereo unspecified),59.3*,/,9.2,37.8,/,16.0,-8.2%
CN(C(=O)CCN1C(=O)/C(=C/c2ccc(F)cc2)SC1=S)C1CCS(=O)(=O)C1 (stereo unspecified),-19.8,8.9,-17.9,-1.3,/,15.5,/
Cc1ccc(N=C2NC(=O)/C(=C\c3cccs3)S2)cc1C,58.3*,-4.6,-1.0,-64.3,-29.1,-31.0,1.6%
C[C@H]1CN([C@@H](C)CO)C(=O)Cc2cc(NC(=O)CCC(F)(F)F)ccc2O[C@H]1CN(C)Cc1ccc(C(=O)Nc2ccccc2N)cc1,53.4*,/,/,45.9,/,10.6,2.7%[56 µM]
COc1ccc(NS(=O)(=O)c2cc(NC(=O)CNC(=O)c3cccc(OC)c3)ccc2C)cc1,63.0*,-17.4,-8.0,7.5,68.7*,-7.6,2.1%
C[C@H]1CN([C@@H](C)CO)C(=O)c2cc(NC(=O)C3CCCCC3)ccc2O[C@H]1CN(C)Cc1ccccc1,5.5,/,/,5.0,/,5.2,/
COCC(=O)Nc1ccc2c(c1)OC[C@@H](C)N(C(=O)Cc1ccccn1)C[C@H](C)[C@@H](OC)CN(C)C2=O,-4.7,/,/,/,/,-0.1,/
C[C@@H]1CN([C@@H](C)CO)C(=O)Cc2cc(N(C)C)ccc2O[C@H]1CN(C)Cc1ccc(C(=O)Nc2ccccc2N)cc1,59.6*,/,/,77.4*,/,-16.8,-2.3%[60 µM]
COc1ccc(CNc2ncc(-c3ccc(F)cc3)n2C)c2ccccc12,82.0*,19.2,35.4,45.6,53.1,-0.4,3.9%
C[C@H](CO)N1C[C@H](C)[C@@H](CN(C)Cc2ccccc2)Oc2cc(C#C[C@@H](C)O)ccc2S1(=O)=O,-2.3,/,/,/,/,-4.2,/
O=C(NCC[C@@H]1CC[C@@H](NC(=O)c2cnccn2)[C@H](CO)O1)Nc1ccc(Cl)cc1,-8.1,/,/,-20.2,/,-8.2,/
C[C@@H]1CN([C@@H](C)CO)C(=O)Cc2cc(NS(=O)(=O)c3cccs3)ccc2O[C@@H]1CN(C)C(=O)NC1CCCCC1,5.3,/,/,/,/,2.8,/
Cc1noc(C)c1S(=O)(=O)Nc1cccc2c1O[C@H](CN(C)C(=O)Nc1ccc3c(c1)OCO3)[C@H](C)CN([C@H](C)CO)C2=O,-1.6,/,/,/,/,14.5,/
C[C@@H]1CCCCO[C@H](CN(C)C(=O)Nc2ccccc2)[C@@H](C)CN([C@H](C)CO)C(=O)c2cc(NS(C)(=O)=O)ccc2O1,-7.3,/,/,-11.1,/,/,/
C[C@H](O)C#Cc1ccc2c(c1)O[C@@H](CN(C)Cc1ccc(-c3ccccc3)cc1)[C@@H](C)CN([C@H](C)CO)S2(=O)=O,20.3,/,/,94.3*,/,5.8,/
